The values that follow come from PubChem BioAssay.

For part of these data: Potency and affinity values are given separately. Some of the results follow. Active and inactive are the calls of the source.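 The calls were made as follows, unless noted: active = dose curve with midpoint inside tested range, moderate steepness, plateau gap beyond fit error, low compound glow and bead-link interference; inactive = the rest.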

For test [1], the target named is Cell division control protein 42 homolog (Homo sapiens) (UniProt P60953). The experiment in a line: wildtype Cdc42 GTP-binding inhibitors, dose response, biochemical, multiplex bead flow cytometry, Bodipy-FL-GTP (AID 1334;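 active = fitted half-maximal concentration within the tested range, moderate curve steepness, significant signal drop, and little compound fluorescence or bead-linkage interference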). To be noted: bead-based flow cytometry, Bodipy-FL-GTP binding to GST-Cdc42; at 100 µM (top of the series) unless noted. (In general: A flow cytometer gives signals particle by particle.)

Test [2] concerns the target GTPase HRas (Homo sapiens) (UniProt P01112). As to the kind of experiment: inhibitors of GTP binding to wildtype Ras, dose response, biochemical, multiplex bead flow cytometry (AID 1335;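 active = fitted half-maximal concentration within 10 nM to 100 µM, steepness 0.5 to 2, significant signal drop, low assay interference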). Particulars: bead-based flow cytometry, Bodipy-GTP binding to GST-Ras; at 100 µM (top of the series) unless noted.
Test [3] deals with Ras-related protein Rab-7a (dog), GTP binding. The experiment in a line: Rab7 GTP binding inhibitors, potency, dose response, biochemical, wildtype, multiplex bead flow cytometry (AID 1336; call rule not given here).
Test [4] addresses Ras-related C3 botulinum toxin substrate 1 (Homo sapiens) (UniProt P63000). As to the kind of experiment: wildtype Rac1 GTP binding inhibitors, dose response, biochemical, multiplex bead flow cytometry (AID 1340). Particulars: GST-Rac1 beads, Bodipy-FL-GTP binding; at 100 µM (top of the series) unless noted.
Test [5] concerns the target GTPase HRas (Homo sapiens) (UniProt P01112). The experiment in a line: activated Ras mutant GTP binding inhibitors, dose response, biochemical, multiplex bead flow cytometry (AID 1341;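 active = dose-response curve with midpoint inside the tested range, moderate steepness, significant amplitude and little compound fluorescence or bead-attachment interference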;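 also: GST-tagged constitutively activated Ras mutant immobilized on beads and multiplexed with other GTPases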).
Test [6] addresses Regulator of G-protein signaling 16 (Homo sapiens) (UniProt O15492). The experiment in a line: modulators of RGS–Galpha-o binding, primary screen, biochemical, multiplexed beads, flow cytometry, RGS4/7/8/16/19 (AID 1504; call rule not given here;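 also: fluorescently labeled Galpha-o bound to GDP with aluminium fluoride binding biotinylated RGS beads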). Particulars: multiplexed bead flow cytometry, measured here: RGS16 interaction, at 10 µM.
Test [7] addresses Regulator of G-protein signaling 19 (Homo sapiens) (UniProt P49795). The test is described as above. To be noted: multiplexed bead flow cytometry, measured here: RGS19 interaction, at 10 µM.
The target of test [8] is Regulator of G-protein signaling 4 (Homo sapiens) + Guanine nucleotide-binding protein G(o) subunit alpha (Homo sapiens) (UniProt P49798+P09471). The description is as above. Particulars: multiplexed bead flow cytometry, at 10 µM.
The target of test [9] is Regulator of G-protein signaling 7 (Homo sapiens) (UniProt P49802). The description is as above. Particulars: multiplexed bead flow cytometry, measured here: RGS7 interaction, at 10 µM.
The target in test [10] is Regulator of G-protein signaling 8 (Homo sapiens) (UniProt P57771). Described as above. Particulars: multiplexed bead flow cytometry, measured here: RGS8 interaction, at 10 µM.
Test [11] is described as follows: disruption of biotin probe capture by avidin, counter-screen for RGS protein interaction modulators, biochemical, flow cytometry, bead-based (AID 1783;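 active = inhibition above 50%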;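 as to inhibition: median green fluorescence of gated singlet beads compared with DMSO control wells; 0% = DMSO wells and 100% = complete loss of bead fluorescence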). To be noted: streptavidin beads, fluorescein-biotin binding; at 10 µM, stronger effect = higher value. (In general: The purpose of a counterscreen is to sort out artefacts and off-target activity.)
Test [12] concerns the target Guanine nucleotide-binding protein G(o) subunit alpha (Homo sapiens) (UniProt P09471). As to the kind of experiment: RGS8-Galphao binding modulators, confirmation, biochemical, multiplexed bead flow cytometry, single concentration (AID 1836; in the data active = binding response below about 72% or above about 130%; inactive = in between;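 also: Galphao activated as GDP AlF4 complex before binding bead RGS8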). To be noted: bead-based flow cytometry RGS8-Galphao binding, fluorescence; at 10 µM; actives lie on both sides.
Test [13] shares this target. As to the kind of experiment: RGS7-Galphao binding modulators, confirmation, biochemical, multiplexed bead flow cytometry, single concentration (AID 1837; in the data active = response below about 75% or above about 130%; inactive = in between;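 also: fluorescent Galphao activated with GDP and aluminum fluoride binding bead-coupled RGS7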). Particulars: bead-based flow cytometry RGS7-Galphao binding; at 10 µM; actives lie on both sides.
For test [14], the target named is Regulator of G-protein signaling 16 (Homo sapiens) + Guanine nucleotide-binding protein G(o) subunit alpha (Homo sapiens) (UniProt O15492+P09471). As to the kind of experiment: modulators of RGS16-Galphao protein binding, confirmation, biochemical, single concentration, multiplexed bead flow cytometry (AID 1838; in the data active = response below about 74% or above about 130%; inactive = in between;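 also: Galphao activated as the GDP aluminium fluoride complex binding bead-coupled RGS16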). To be noted: bead-based flow cytometry, at 10 µM, actives lie on both sides.

The target of test [15] is Guanine nucleotide-binding protein G(o) subunit alpha (Homo sapiens) (UniProt P09471). As to the kind of experiment: modulators of RGS4-Galphao protein binding, confirmation, biochemical, single concentration, multiplexed bead flow cytometry (AID 1840; in the data active = binding response below about 74% or above about 130%; inactive = in between). To be noted: at 10 µM, actives lie on both sides.
For test [16], the target named is Guanine nucleotide-binding protein G(o) subunit alpha (Homo sapiens) + Regulator of G-protein signaling 19 (Homo sapiens) (UniProt P09471+P49795). The experiment in a line: regulators of RGS19-Galphao binding, confirmation, biochemical, single point, multiplexed bead flow cytometry (AID 1841; in the data active = response below about 50% or above about 160%; inactive = in between;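 also: 100% = no compound control and 0% = blank background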). To be noted: bead-based flow cytometry RGS19-Galphao binding; at 10 µM; actives lie on both sides.
Chain of Guanine nucleotide-binding protein G(o) subunit alpha (Homo sapiens) + Regulator of G-protein signaling 19 (Homo sapiens) (P09471 whole entry, looked up): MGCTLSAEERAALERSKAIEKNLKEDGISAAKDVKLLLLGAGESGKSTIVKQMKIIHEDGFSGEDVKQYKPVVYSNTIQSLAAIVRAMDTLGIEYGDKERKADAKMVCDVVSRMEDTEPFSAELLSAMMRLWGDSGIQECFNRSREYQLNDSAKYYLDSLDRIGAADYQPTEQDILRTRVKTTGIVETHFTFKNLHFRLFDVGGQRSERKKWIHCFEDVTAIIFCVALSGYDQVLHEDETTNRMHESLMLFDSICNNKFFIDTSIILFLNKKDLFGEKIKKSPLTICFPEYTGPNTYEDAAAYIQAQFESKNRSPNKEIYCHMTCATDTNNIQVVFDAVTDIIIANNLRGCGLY
Chain of Guanine nucleotide-binding protein G(o) subunit alpha (Homo sapiens) + Regulator of G-protein signaling 19 (Homo sapiens) (P49795 whole entry, looked up): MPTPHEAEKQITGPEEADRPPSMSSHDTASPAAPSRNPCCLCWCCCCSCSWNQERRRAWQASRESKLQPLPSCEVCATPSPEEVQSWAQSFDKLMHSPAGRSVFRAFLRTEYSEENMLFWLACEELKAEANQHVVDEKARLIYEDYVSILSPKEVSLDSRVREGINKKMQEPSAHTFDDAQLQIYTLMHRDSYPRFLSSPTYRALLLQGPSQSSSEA

Chain of Regulator of G-protein signaling 16 (Homo sapiens) + Guanine nucleotide-binding protein G(o) subunit alpha (Homo sapiens) (O15492 whole entry, looked up): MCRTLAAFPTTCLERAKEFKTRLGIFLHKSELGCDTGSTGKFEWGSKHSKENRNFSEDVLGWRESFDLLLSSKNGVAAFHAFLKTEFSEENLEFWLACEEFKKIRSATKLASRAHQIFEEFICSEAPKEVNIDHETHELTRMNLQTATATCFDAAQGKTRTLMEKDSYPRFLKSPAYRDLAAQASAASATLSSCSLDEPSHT
Chain of Regulator of G-protein signaling 16 (Homo sapiens) + Guanine nucleotide-binding protein G(o) subunit alpha (Homo sapiens) (P09471 whole entry, looked up): as the sequence (P09471 whole entry, looked up) above
Chain of Regulator of G-protein signaling 4 (Homo sapiens) + Guanine nucleotide-binding protein G(o) subunit alpha (Homo sapiens) (P09471 whole entry, looked up): as above
Chain of Regulator of G-protein signaling 4 (Homo sapiens) + Guanine nucleotide-binding protein G(o) subunit alpha (Homo sapiens) (P49798 whole entry, looked up): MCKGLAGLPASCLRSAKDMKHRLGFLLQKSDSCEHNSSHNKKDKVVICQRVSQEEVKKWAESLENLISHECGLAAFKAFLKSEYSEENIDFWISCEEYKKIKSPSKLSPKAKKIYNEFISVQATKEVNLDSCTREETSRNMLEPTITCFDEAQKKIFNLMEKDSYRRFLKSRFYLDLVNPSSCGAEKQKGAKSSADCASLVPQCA
Chain of Guanine nucleotide-binding protein G(o) subunit alpha (Homo sapiens) (P09471 whole entry, looked up): as the sequence (P09471 whole entry, looked up) above
Chain of GTPase HRas (Homo sapiens) (P01112 whole entry, looked up): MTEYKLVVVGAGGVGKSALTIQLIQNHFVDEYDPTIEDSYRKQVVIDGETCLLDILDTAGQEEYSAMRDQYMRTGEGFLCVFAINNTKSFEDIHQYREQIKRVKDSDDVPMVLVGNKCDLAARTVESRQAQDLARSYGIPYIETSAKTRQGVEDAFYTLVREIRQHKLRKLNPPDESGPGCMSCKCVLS
Chain of Cell division control protein 42 homolog (Homo sapiens) (P60953 whole entry, looked up): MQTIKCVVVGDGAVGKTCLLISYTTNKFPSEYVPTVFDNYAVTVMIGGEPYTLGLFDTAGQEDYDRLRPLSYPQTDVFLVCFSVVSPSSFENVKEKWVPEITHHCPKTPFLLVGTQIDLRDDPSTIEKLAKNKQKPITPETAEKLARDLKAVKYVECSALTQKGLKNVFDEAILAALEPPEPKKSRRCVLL

As for `COc1cccc(-n2nnnc2S(C)(=O)=O)c1`, the fluorescence, percent of control (lower = inhibition) in test [1] was determined as 34%. In test [2], this compound had a GTP binding, percent of control of 59.3%. Further, the outcome in test [3] and in test [5] was inactive. This compound gave a GTP binding signal, raw median fluorescence (lower = inhibition) (MCF (arbitrary fluorescence units)) in [4] of 157.
In test [4], `COc1ccc(OC)c(-c2c3cc(O)c(=O)cc-3oc3cc(O)c(O)cc23)c1` registered a GTP binding signal, raw median fluorescence (lower = inhibition) (MCF (arbitrary fluorescence units)) of 137.
`CCOc1ccc(/C=C2\SC(N3CCc4ccccc4C3)=NC2=O)cc1` gave a GTP binding, percent of control in test [2] of 59.8%. The call in test [5] was inactive.
`COC(=O)c1cccnc1SCCc1ccccc1` showed a GTP binding, percent of control in test [2] of 125%. In test [4], this compound yielded a GTP binding signal, raw median fluorescence (lower = inhibition) (MCF (arbitrary fluorescence units)) of 72.5. Further, the result in test [5] was inactive.
Compound `CS(=O)(=O)c1ccc(C(=O)OCC(=O)NC(=O)C2CCCCC2)cc1[N+](=O)[O-]` came in with a GTP binding, percent of control in test [2] of 76.2%. For the same compound, the outcome in test [3] and in test [5] was inactive. Moreover, the GTP binding signal, raw median fluorescence (lower = inhibition) (MCF (arbitrary fluorescence units)) in test [4] came out at 200.
`O=C(O)c1ccccc1NCCc1ccc(Cl)cc1` showed a GTP binding, percent of control in test [2] of 87%. For the same compound, the call in test [5] was inactive.
For `N#C/C(=C/c1ccc(N2CCCCC2)o1)C(=O)Nc1ccc2ccccc2c1`, the GTP binding signal, raw median fluorescence (lower = inhibition) (MCF (arbitrary fluorescence units)) in test [4] came out at 469.
With `CCCN1C(=O)/C(=C/C=C2\N(CC)c3ccccc3C2(C)C)SC1=S`, in test [2], the GTP binding, percent of control was 127%. The compound was classed as inactive in [3] and in test [5]. In test [4], this compound showed a GTP binding signal, raw median fluorescence (lower = inhibition) (MCF (arbitrary fluorescence units)) of 176.
In test [2], `O=C(NCc1cccs1)c1cccnc1C(=O)O` had a GTP binding, percent of control of 84.2%. Moreover, the compound was called inactive in [3] and in test [5]. Moreover, the GTP binding signal, raw median fluorescence (lower = inhibition) (MCF (arbitrary fluorescence units)) in test [4] amounted to 0.
With `N#Cc1c(-c2ccccc2)nc(SCC(=O)Nc2ccccc2)[nH]c1=O`, the GTP binding, percent of control in test [2] stood at 47.2%.
As to `CC(C)C(NCc1c(Cl)cccc1Cl)C(=O)O` (centres undefined), in test [2], the GTP binding, percent of control was 81.2%. Moreover, in test [5], the result was inactive.
In test [4], `COc1ccc(-c2cc(=O)c3cc(OC)ccc3[nH]2)cc1` yielded a GTP binding signal, raw median fluorescence (lower = inhibition) (MCF (arbitrary fluorescence units)) of 229.
As to `CCOC(=O)c1cc([N+](=O)[O-])c([N+](=O)[O-])cc1NC(C)=O`, in test [2], the GTP binding, percent of control turned out to be 75%. For the same compound, the compound was called inactive in [3] and in test [5]. In [4], this compound gave a GTP binding signal, raw median fluorescence (lower = inhibition) (MCF (arbitrary fluorescence units)) of 241.
Regarding `Cc1cccc(N=Cc2[nH]c3ccc(Br)c(Cl)c3c2O)c1`, in test [4], the GTP binding signal, raw median fluorescence (lower = inhibition) (MCF (arbitrary fluorescence units)) is 240.
In test [4], `O=C(/C=C/c1ccco1)Nc1ccc(-c2nc3ccccc3[nH]2)cc1` returned a GTP binding signal, raw median fluorescence (lower = inhibition) (MCF (arbitrary fluorescence units)) of 273.
As to `OC(CNCCc1ccc(Cl)cc1)COc1ccc2ccccc2c1` (centres undefined), the fluorescence, percent of control (lower = inhibition) in test [1] is 40.2%. This compound came in with a GTP binding, percent of control in test [2] of 85.7%. Also, the call in [3] and in [5] was inactive.
Turning to `CSc1ccc(CN2C(=O)NC3(CCCCCC3)C2=O)cc1`, the RGS16–Galpha-o binding response in test [6] is 99.1%. For the same compound, the RGS19–Galpha-o binding response in test [7] is 1890%. In addition, the RGS4–Galpha-o binding response in test [8] was 106% (active). Also, the RGS7–Galpha-o binding response in test [9] was 219%. Further, in test [10], the RGS8–Galpha-o binding response was determined as 97.9%. In test [11], the inhibition is -1.7% (inactive). The binding response (% of control) is 96.3% (inactive) in [12] and 97.1% (inactive) in [15]. The response (percent of control binding) is 94.7% (inactive) in test [13] and 108% (inactive) in [16]. Further, the response (% of control binding) in [14] was 96.5% (inactive).
`CCN(CC)S(=O)(=O)c1cccc(-c2n[nH]c(=S)n2/N=C/c2ccc(C(=O)OC)cc2)c1` yielded an RGS16–Galpha-o binding response in test [6] of 334%. The RGS19–Galpha-o binding response in [7] is 35.5%. Also, the RGS4–Galpha-o binding response in test [8] was 108% (active). Moreover, the RGS7–Galpha-o binding response in [9] amounted to 133%. The same compound showed an RGS8–Galpha-o binding response in test [10] of 124%. Also, the inhibition in test [11] was -1.2% (inactive). Moreover, the binding response (% of control) in test [12] was 77.7% (inactive); in test [15] it was 91% (inactive). Moreover, the response (percent of control binding) in test [13] was 113% (inactive); in [16], 66.1% (inactive). Moreover, the response (% of control binding) in test [14] was 74% (active).
Take `CC1(C)C=C2[C@H]3CC[C@@H]4[C@@]5(C)CCC(=O)C(C)(C)[C@@H]5CC[C@@]4(C)[C@]3(C)CC[C@@]2(C(=O)O)CC1`: the RGS16–Galpha-o binding response in [6] was determined as 267%. The RGS19–Galpha-o binding response in [7] was -110%. Besides, the RGS4–Galpha-o binding response in test [8] was 119% (active). Further, the RGS7–Galpha-o binding response in test [9] was 114%. In addition, the RGS8–Galpha-o binding response in [10] came out at 134%. In addition, the inhibition in [11] was 0.1% (inactive). The binding response (% of control) was 107% (inactive) in test [12] and 94.2% (inactive) in [15]. In addition, the response (percent of control binding) is 81.6% (inactive) in [13] and 68.7% (inactive) in [16]. Besides, the response (% of control binding) in test [14] is 107% (inactive).
With `O=C(Nc1ccc(-n2ccnc2P(=O)(O)c2ccccc2)cc1)c1ccccc1Br`, the RGS16–Galpha-o binding response in [6] was found to be 143%. Moreover, the RGS19–Galpha-o binding response in test [7] was 394%. In [8], the RGS4–Galpha-o binding response was 138% (active). In addition, in [9], the RGS7–Galpha-o binding response was found to be 152%. For the same compound, in test [10], the RGS8–Galpha-o binding response stood at 105%. Besides, in [11], the compound was called inactive. Moreover, the binding response (% of control) in test [12] is 114% (inactive); in test [15] it was 129% [activator] (active). In addition, the response (percent of control binding) in test [13] is 135% [activator] (active); in test [16], 139% (inactive). Besides, the response (% of control binding) in test [14] is 118% (inactive).

As a reminder, the inhibition is the relative decrease from the control value, in per cent.
